Test results taken from PubChem BioAssay AID588850 (Sanford-Burnham Center for Chemical Genomics, 2011).
In all, about 360,000 compounds went through this assay and about 3,100 (0.86%) were called active. This is one part of a sample in which actives are shown more often than they occur.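 How the source made its calls: active means at least 50% inhibition at 5 µM, scaled per plate between neutral and stimulator controls; inactive means the rest.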

assay: inhibitors of PAF-induced NF-kB signaling, primary screen, cell-based, GFP fluorescence, uHTS (AID 588850); conditions: KKLEB NF-kB-GFP reporter, GFP fluorescence overnight, at 5 µM, active compounds read high;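 further: PAF is a Pseudomonas aeruginosa culture filtrate used as stimulus; plate controls were PAF-stimulated DMSO wells for no effect and unstimulated DMSO wells for full effect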

inhibition, inactive:
CCOc1ccc(C(C)=O)cc1CSc1nnc(-c2ccncc2)n1CCOC -0.6%
COCOCCn1cc(CN2CCS(=O)(=O)N(Cc3ccc(-c4ccccc4)cc3)C(CC(C)C)C2=O)nn1 (stereo not given) 23.5%
CC(C)OC(=O)c1sc2nc3c(cc2c1N)C(=O)CCC3 -15%
COc1ccc(NC(=O)/C(C#N)=C\c2cc(OC)c(OCc3ccc(C(=O)O)cc3)cc2Br)cc1 -82.3%
Cc1ccc(/C=N/NC(=O)CSc2nc3ccccc3o2)cc1 -2.1%
Nc1ncnc2c1ncn2[C@@H]1O[C@H](C(=O)N2CCSC2)[C@@H](O)[C@H]1O 4.9%
Cc1ccc(C(O)c2ncc(-c3ccccc3F)[nH]2)cc1F (stereo not given) -1.5%
Cc1ccc(S(=O)(=O)N/N=C(\c2ccccc2)C2CC2)cc1 14.8%
CC(C)Cc1oc(C(=O)O)cc1CN 0.9%
CCCC(C(=O)NC1CCCC1)N(C(=O)Cn1nnc(-c2ccc(C)o2)n1)c1cccc(O)c1 (stereo not given) -12.5%
CCOC(=O)c1c(C)[nH]c(C)c1C(=O)COC(=O)/C=C/c1cccc([N+](=O)[O-])c1 -19.4%
CC(C(=O)O)n1cnc2sc3c(c2c1=O)CCCC3 (stereo not given) 12.1%
O=c1c2cc(Br)ccc2nc(-c2cccc(Cl)c2)n1O -1.4%
COc1ccc(NC(=S)N2N=CCC2c2ccccc2)cc1 (stereo not given) 5.1%
C/C(=N/NC(=O)C1COc2ccccc2O1)c1ccco1 (stereo not given) 17.3%
CC(NC(=O)c1cc2cc(Cl)ccc2oc1=N)c1ccccc1 (stereo not given) 23.8%
COc1cccc(C(=O)Nc2nnc(S(=O)(=O)N3CCOCC3)s2)c1 -7.5%
Cc1ccc2nc(-c3ccco3)c(Cc3cccc(Cl)c3)n2c1 2.7%
COc1ccc(CN2CC[C@H]3C=CC[C@@H](C(=O)N4CCOCC4)[C@H]3C2=O)cc1OC -24.1%
CSCC[C@H](NC(=O)NC1CCCC1)C(=O)O -10.3%
Cc1ccnc(NS(=O)(=O)c2ccc(NC(=O)c3ccc(S(=O)(=O)N(C)C)cc3)cc2)n1 2.1%
CCOC(=O)C(=Cc1ccccc1OC)C(=O)OCC 26.4%
Cc1c(Nc2nc3ccccc3nc2NS(=O)(=O)c2cccs2)c(=O)n(-c2ccccc2)n1C 9.5%
CCc1cc(-c2nnn(CCC3COCCO3)c2CC)ccc1-c1cn(Cc2ccc3ccccc3c2)nn1 (stereo not given) 19.3%
CN(C(=O)CC1C(=O)NCCN1Cc1ccc2ccccc2c1)C1CCOCC1 (stereo not given) 15.4%
CC(C)(C)C(=O)CCN1C(=O)C2(OCCO2)c2ccccc21 -2.6%
Cc1nn2c(c1-c1ccccc1)N=C(c1ccco1)CC2c1ccccc1 (stereo not given) -5.8%
CCOC(=O)C1=C(CC)Nc2ccccc2N=C1N -14.1%
O=C(Nc1cccnc1)c1noc2c1CCCCC2 -3.7%
O=C(CCc1ccccc1Cl)Nc1ccc(S(=O)(=O)Nc2nccs2)cc1 8.7%
CN(C)CCN1CCN(c2cc(-c3cccc(Cl)c3)nc3ccnn23)CC1 7.8%
COc1ccc(-c2ccc(CN3C(C(C)C)C(=O)N(Cc4cn(CC5CCCCC5)nn4)CCS3(=O)=O)cc2)cn1 (stereo not given) -2.4%
CCN(CC(=O)Nc1cc(Cl)ccc1C)C(=O)CSCc1ccc(C)cc1 -25.2%
CC(=O)Nc1ccc(S(=O)(=O)NCC2CCC(C(=O)NCCc3ccccc3)CC2)cc1 (stereo not given) 8.9%
Cc1ccc(C(=O)N/C(=C\c2cccs2)C(=O)NCCc2ccccn2)cc1C 5.1%

inhibition, active:
Cc1cccc(NC(=O)c2nc(S(=O)(=O)Cc3ccccc3)ncc2Cl)c1 89.1%
CC(C)n1cnc2c(Nc3cccc(Cl)c3)nc(N(CCO)CCCO)nc21 72.6%
COc1cncc(-c2cnc3sc(NCCc4ccccn4)nn23)c1 74.1%
O=[N+]([O-])c1cc(Br)c(O)c(/C=N/Nc2nc3ccccc3s2)c1 63.5%
Oc1cccc2ccc(/C=C/c3ccc(Br)s3)nc12 82.5%
O=C1C=C(NS(=O)(=O)c2ccccc2)C(=O)c2ccccc21 72%
O=C(/C(=C/c1cccc(Cl)c1)c1nc2ccccc2[nH]1)c1ccccc1 82.3%
O=C(Nc1ccncc1)c1c(F)cccc1F 81.6%
COC(=O)/C=C\C(=O)Nc1cccc([N+](=O)[O-])c1 92.2%
CC(=O)c1ccc(-c2cnc3c(NC=O)cc(-c4cccc(NS(C)(=O)=O)c4)cn23)cc1 74.7%
